About 8,800 targets were measured; listed, in parts, are those with a hit and a random draw of the rest. About 0.5% of all pairs of compound and target were hits. Values without a mark were called inactive.
Key:
Assay in all cases: log2 fold change, soluble protein after heating vs DMSO (PISA); higher = thermal stabilisation; K562 lysate, 10 uM; active = over 0.2 and 3.5 SD of the protein, either way, in both replicates (recomputed)
[1] = compound: CN1CC[C@H](c2c(O)cc(O)c3c(=O)cc(-c4ccccc4Cl)oc23)[C@H](O)C1 [alvocidib]
Method in brief: (§1)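 Thermal stability, expressed as log-two fold change relative to solvent controls, is given from duplicates. Crude K562 extract in PBS pH 7.4 with 1 mM MgCl2, at 1 mg/mL protein, was treated with 10 μM compound for 30 min and heated in aliquots for 3 min across 48°C-58°C. After pooling, adjustment to 0.5% NP-40 at 4°C and centrifugation at 21,000xg for 90 min, supernatant protein was measured by TMTpro 16plex LC-MS/MS with channel sums equalised.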

[2] = compound: CN1CCc2c(c3ccccc3n2Cc2ccc(C(=O)NO)cc2)C1 [Tubastatin A]
Method in brief: as §1

[3] = compound: CNC(=O)C1=CC=CC=C1NC2=NC(=NC=C2Cl)NC3=C(C=C(C=C3)N4CCOCC4)OC
Method in brief: as §1

[4] = compound: CNC(=O)c1ccc(Nc2ncc(C(F)(F)F)c(NCc3nccnc3N(C)S(C)(=O)=O)n2)cc1 [defactinib]
Method in brief: as §1

[5] = compound: CNc1nc(-c2ccc3c(N)n[nH]c3c2)cc(N2C[C@@H](C(=O)NC3CCCCC3)CC[C@H]2C)n1
Method in brief: as §1

[6] = compound: COC(=O)N[C@@H](C)CNc1nccc(-c2cn(C(C)C)nc2-c2cc(Cl)cc(NS(C)(=O)=O)c2F)n1 [encorafenib]
Method in brief: as §1

[7] = compound: COC(=O)[C@H](CCSC)NC(=O)C1=C(C=C(C=C1)NC[C@H](CS)N)C2=CC=CC=C2
Method in brief: as §1

[8] = compound: COc1cc(Nc2ncc3c(n2)-c2ccc(Cl)cc2C(c2c(F)cccc2OC)=NC3)ccc1C(=O)O [alisertib]
Method in brief: as §1

[9] = compound: COc1cc2nc(-c3cc(F)ccc3O)nc(N[C@@H]3CNC[C@H]3C(C)(C)O)c2cc1OC
Method in brief: as §1

[10] = compound: COc1cc2ncnc(Nc3ccc(F)c(Cl)c3)c2cc1OCCCN1CCOCC1 [gefitinib]
Method in brief: as §1

[11] = compound: CS(=O)(=O)CCNCc1ccc(-c2ccc3ncnc(Nc4ccc(OCc5cccc(F)c5)c(Cl)c4)c3c2)o1 [lapatinib]
Method in brief: as §1

[12] = compound: CS(=O)(=O)N1CCN(Cc2cc3nc(-c4cccc5[nH]ncc45)nc(N4CCOCC4)c3s2)CC1 [pictilisib]
Method in brief: as §1

[13] = compound: C[C@@H](Oc1cc(-c2cnn(C3CCNCC3)c2)cnc1N)c1c(Cl)ccc(F)c1Cl [crizotinib]
Method in brief: as §1

[14] = compound: C[C@H](C1=CC=C(C=C1)C(=O)NC2=C3C=CNC3=NC=C2)N
Method in brief: as §1

[15] = compound: C[C@H](Nc1ncnc2nc[nH]c12)c1cc2cccc(Cl)c2c(=O)n1-c1ccccc1 [duvelisib]
Method in brief: as §1

[16] = compound: Cc1cc(Nc2cc(CN3CCOCC3)c3nc(C)c(Cc4ccc(Cl)cc4F)n3n2)n[nH]1 [gandotinib]
Method in brief: as §1

[17] = compound: Cc1cc(Nc2cc(N3CCN(C)CC3)nc(Sc3ccc(NC(=O)C4CC4)cc3)n2)n[nH]1 [tozasertib]
Method in brief: as §1

[18] = compound: Cc1ccc(-n2nc(C(C)(C)C)cc2NC(=O)Nc2ccc(OCCN3CCOCC3)c3ccccc23)cc1 [doramapimod]
Method in brief: as §1

[19] = compound: Cc1ccc(NC(=O)c2ccc(CN3CC[C@H](N(C)C)C3)c(C(F)(F)F)c2)cc1Nc1nccc(-c2cncnc2)n1 [bafetinib]
Method in brief: as §1

[20] = compound: Cc1cccc(CC(=O)N2CCc3c2ccc(-c2cn(C)c4ncnc(N)c24)c3F)n1
Method in brief: as §1

Chain of UniProt O00625 (O00625 whole entry, looked up): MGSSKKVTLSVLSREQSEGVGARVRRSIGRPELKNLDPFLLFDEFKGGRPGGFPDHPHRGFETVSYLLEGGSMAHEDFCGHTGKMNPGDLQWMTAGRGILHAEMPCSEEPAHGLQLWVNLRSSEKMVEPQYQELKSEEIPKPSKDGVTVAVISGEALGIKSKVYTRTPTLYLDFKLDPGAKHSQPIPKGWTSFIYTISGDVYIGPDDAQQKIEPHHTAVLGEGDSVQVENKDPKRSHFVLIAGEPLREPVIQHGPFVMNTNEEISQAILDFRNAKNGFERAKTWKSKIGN
Chain of UniProt Q16875 (Q16875 whole entry, looked up): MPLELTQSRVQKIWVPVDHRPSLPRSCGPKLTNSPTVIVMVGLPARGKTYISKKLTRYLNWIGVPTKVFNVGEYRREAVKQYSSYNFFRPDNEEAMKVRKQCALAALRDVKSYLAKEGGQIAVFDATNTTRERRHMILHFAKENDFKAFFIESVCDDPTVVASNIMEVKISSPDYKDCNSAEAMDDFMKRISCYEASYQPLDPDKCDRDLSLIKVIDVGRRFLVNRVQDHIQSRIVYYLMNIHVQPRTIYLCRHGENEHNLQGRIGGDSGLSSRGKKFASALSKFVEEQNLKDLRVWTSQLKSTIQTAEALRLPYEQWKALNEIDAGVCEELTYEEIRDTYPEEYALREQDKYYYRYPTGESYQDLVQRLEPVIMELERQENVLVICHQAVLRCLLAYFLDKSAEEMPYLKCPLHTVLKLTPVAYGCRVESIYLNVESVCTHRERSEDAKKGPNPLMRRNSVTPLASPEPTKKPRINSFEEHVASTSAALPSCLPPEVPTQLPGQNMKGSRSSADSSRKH
Chain of UniProt P46019 (P46019 whole entry, looked up): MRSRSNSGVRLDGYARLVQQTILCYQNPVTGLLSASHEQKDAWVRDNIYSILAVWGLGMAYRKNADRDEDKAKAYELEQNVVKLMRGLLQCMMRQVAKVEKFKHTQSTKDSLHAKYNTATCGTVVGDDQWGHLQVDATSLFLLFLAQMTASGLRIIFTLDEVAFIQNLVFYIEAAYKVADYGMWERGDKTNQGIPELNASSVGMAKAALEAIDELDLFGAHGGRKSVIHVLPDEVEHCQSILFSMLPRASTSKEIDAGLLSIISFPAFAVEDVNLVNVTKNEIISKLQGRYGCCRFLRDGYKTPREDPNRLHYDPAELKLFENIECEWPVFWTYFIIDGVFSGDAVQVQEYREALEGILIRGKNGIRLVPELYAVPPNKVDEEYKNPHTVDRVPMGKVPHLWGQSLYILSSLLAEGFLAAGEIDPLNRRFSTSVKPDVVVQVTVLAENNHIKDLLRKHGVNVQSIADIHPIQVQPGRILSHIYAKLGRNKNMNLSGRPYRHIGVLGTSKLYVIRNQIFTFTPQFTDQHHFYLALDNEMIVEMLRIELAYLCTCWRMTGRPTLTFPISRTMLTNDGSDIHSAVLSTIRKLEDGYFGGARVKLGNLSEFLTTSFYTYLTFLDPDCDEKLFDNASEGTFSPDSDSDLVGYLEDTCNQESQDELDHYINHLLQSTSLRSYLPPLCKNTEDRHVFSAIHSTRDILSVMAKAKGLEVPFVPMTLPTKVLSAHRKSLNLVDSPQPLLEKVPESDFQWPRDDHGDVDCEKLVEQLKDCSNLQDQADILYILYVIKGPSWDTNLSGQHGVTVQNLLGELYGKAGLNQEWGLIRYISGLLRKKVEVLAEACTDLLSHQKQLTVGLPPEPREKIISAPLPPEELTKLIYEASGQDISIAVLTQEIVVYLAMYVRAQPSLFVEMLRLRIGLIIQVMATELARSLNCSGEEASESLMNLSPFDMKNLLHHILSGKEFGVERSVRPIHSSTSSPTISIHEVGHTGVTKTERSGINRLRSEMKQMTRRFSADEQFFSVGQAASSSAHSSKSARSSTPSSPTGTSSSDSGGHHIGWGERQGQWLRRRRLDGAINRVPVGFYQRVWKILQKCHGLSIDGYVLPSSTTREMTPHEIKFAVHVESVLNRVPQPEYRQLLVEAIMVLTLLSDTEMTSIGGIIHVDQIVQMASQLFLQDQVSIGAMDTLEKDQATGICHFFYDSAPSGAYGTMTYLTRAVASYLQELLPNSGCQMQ
Chain of UniProt Q9Y244 (Q9Y244 whole entry, looked up): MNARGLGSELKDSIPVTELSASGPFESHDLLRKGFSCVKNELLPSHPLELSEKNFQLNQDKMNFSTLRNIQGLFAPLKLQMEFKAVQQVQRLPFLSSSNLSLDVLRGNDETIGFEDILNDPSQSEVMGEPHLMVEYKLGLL
Chain of UniProt O00541 (O00541 whole entry, looked up): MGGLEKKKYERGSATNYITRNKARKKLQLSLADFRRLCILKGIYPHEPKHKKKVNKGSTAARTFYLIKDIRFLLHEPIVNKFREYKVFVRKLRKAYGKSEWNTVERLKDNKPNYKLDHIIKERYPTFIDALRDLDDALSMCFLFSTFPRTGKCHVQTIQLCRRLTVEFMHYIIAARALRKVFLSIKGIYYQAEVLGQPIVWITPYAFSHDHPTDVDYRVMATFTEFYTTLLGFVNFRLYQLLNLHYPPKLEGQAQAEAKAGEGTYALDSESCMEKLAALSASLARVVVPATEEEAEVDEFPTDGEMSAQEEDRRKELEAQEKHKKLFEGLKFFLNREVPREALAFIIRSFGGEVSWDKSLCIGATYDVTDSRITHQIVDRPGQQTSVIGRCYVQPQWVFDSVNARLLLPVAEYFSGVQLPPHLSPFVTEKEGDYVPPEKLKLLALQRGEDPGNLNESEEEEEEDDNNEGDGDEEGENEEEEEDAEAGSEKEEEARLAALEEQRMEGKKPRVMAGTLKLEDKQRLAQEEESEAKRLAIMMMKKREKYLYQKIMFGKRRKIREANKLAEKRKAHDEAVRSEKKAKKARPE
Chain of UniProt O75334 (O75334 whole entry, looked up): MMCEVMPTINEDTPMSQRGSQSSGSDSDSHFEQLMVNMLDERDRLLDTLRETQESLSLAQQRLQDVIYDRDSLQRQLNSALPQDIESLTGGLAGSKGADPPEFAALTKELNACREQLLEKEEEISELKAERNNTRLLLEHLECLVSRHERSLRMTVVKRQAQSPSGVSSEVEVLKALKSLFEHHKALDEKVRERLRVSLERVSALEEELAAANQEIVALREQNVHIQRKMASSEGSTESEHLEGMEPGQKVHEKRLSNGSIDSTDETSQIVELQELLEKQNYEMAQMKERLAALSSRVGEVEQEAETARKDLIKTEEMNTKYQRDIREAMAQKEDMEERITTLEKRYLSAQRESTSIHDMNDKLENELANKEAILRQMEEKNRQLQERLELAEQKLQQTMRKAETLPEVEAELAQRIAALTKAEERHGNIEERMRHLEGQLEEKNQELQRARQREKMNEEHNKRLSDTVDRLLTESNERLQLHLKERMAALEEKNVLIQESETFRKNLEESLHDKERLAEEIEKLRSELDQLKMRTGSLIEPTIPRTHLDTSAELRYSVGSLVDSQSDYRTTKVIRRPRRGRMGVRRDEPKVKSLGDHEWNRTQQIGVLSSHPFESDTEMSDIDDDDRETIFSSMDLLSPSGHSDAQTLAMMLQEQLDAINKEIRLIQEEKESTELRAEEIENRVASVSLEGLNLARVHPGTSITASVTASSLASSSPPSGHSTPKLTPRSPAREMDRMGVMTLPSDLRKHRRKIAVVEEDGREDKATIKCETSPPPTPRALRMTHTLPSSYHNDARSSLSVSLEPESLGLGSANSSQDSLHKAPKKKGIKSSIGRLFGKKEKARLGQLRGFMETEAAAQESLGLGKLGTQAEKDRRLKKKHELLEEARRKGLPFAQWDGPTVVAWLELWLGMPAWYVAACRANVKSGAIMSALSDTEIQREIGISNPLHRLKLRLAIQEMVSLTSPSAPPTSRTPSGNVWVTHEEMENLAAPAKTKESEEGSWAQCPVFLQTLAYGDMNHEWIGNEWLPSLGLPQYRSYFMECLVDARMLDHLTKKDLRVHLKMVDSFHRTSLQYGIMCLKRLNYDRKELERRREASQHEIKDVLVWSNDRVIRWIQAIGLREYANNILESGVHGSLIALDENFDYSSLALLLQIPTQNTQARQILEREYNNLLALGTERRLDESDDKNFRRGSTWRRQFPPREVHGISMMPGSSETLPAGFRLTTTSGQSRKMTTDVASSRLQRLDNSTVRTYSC
Chain of UniProt Q9BRX2 (Q9BRX2 whole entry, looked up): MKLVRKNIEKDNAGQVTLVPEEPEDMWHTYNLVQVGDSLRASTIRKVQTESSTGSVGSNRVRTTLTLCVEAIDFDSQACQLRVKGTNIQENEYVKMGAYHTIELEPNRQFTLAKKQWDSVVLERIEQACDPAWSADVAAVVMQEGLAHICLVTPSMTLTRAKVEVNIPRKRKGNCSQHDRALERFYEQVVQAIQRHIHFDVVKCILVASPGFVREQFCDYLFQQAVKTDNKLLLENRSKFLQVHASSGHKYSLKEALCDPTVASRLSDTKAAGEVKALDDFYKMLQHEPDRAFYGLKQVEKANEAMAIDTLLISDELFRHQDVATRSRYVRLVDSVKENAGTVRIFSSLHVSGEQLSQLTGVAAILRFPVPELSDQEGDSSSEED
Chain of UniProt O75569 (O75569 whole entry, looked up): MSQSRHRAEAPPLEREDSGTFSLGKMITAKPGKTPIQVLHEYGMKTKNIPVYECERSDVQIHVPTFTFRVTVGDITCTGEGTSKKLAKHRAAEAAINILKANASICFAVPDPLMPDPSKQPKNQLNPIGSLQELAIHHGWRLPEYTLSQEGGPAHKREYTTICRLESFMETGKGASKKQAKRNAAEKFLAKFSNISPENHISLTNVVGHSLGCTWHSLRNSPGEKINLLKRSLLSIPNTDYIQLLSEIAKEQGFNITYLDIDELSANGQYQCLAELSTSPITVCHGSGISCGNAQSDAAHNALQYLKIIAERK
Chain of UniProt Q96I23 (Q96I23 whole entry, looked up): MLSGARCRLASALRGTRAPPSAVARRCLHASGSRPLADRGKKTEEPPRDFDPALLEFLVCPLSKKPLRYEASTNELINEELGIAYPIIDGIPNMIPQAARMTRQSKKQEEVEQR

Target | log2 fold change [1] | log2 fold change [2] | log2 fold change [3] | log2 fold change [4] | log2 fold change [5] | log2 fold change [6] | log2 fold change [7] | log2 fold change [8] | log2 fold change [9] | log2 fold change [10] | log2 fold change [11] | log2 fold change [12] | log2 fold change [13] | log2 fold change [14] | log2 fold change [15] | log2 fold change [16] | log2 fold change [17] | log2 fold change [18] | log2 fold change [19] | log2 fold change [20]
PRKRA (UniProt O75569) | 0.024 | -0.254 | 0.028 | 0.02 | -0.009 | -0.001 | 0.146 | -0.019 | -0.004 | -0.006 | 0.01 | -0.003 | -0.021 | -0.017 | 0 | -0.094 | -0.005 | -0.01 | -0.003 | 0.032
PYURF (UniProt Q96I23) | 0.077 | 0.041 | 0.073 | 0.181 | 0.019 | 0.113 | 0.027 | 0.007 | -0.007 | -0.038 | 0.036 | -0.066 | 0.016 | 0.01 | 0.087 | -0.015 | -0.048 | 0.011 | 0.091 | 0.015
PPFIA2 (UniProt O75334) | -0.107 | 0.021 | 0.022 | -0.011 | -0.026 | -0.082 | -0.029 | -0.007 | 0.012 | 0.057 | -0.014 | 0.031 | -0.212 | -0.244 (active) | 0.001 | 0.139 | -0.028 | 0.023 | 0.019 | 0.147
POLD1 (UniProt P28340) | 0.012 | -0.075 | 0.035 | 0.027 | 0.011 | 0.008 | 0.074 | 0.007 | 0.007 | -0.036 | -0.014 | -0.021 | -0.022 | 0.013 | -0.019 | -0.061 | 0.003 | 0.02 | -0.022 | 0.017
PCBP2 isoform 8 (UniProt Q15366) | -0.01 | -0.133 | 0.022 | 0 | 0.079 | 0.053 | 0.108 | -0.013 | -0.085 | -0.122 | 0.022 | -0.013 | 0.001 | 0.013 | 0.04 | 0.029 | -0.026 | -0.092 | 0.082 | 0.036
PREP (UniProt P48147) | 0.018 | -0.021 | 0.018 | 0.005 | -0.019 | -0.024 | 0.361 (active) | -0.011 | 0.013 | -0.012 | -0.024 | -0.013 | -0.016 | 0.009 | 0.043 | -0.042 | -0.012 | -0.001 | -0.004 | -0.01
PELO (UniProt Q9BRX2) | 0.149 | -0.086 | 0.026 | -0.022 | -0.043 | 0.056 | 0.084 | 0.008 | 0.006 | 0.006 | 0.036 | 0.001 | -0.064 | 0.369 (active) | -0.039 | -0.202 | 0.022 | 0.019 | -0.054 | -0.175
POMP (UniProt Q9Y244) | 0.072 | -0.061 | 0.035 | 0.024 | -0.03 | 0.074 | -0.002 | -0.013 | -0.033 | -0.093 | 0.048 | 0.031 | -0.054 | 0.221 | 0.11 | -0.063 | 0.022 | 0.038 | 0.017 | -0.038
PHKA2 (UniProt P46019) | 0.064 | -0.084 | 0.265 (active) | -0.027 | 0.032 | -0.008 | 0.018 | -0.008 | 0.06 | -0.03 | -0.085 | -0.042 | 0.048 | 0.022 | -0.01 | -0.035 | -0.015 | 0.013 | -0.109 | -0.012
PRKAR2B (UniProt P31323) | 0 | -0.021 | -0.05 | -0.117 | -0.023 | 0.04 | 0.1 | -0.014 | -0.032 | -0.046 | 0.013 | -0.059 | -0.007 | -0.011 | 0 | -0.31 (active) | 0.038 | 0.017 | -0.02 | 0.001
PRKCA (UniProt P17252) | 0.034 | -0.005 | -0.027 | 0.032 | -0.041 | 0.048 | -0.041 | -0.031 | 0.133 | -0.038 | -0.041 | -0.021 | -0.019 | 0.054 | -0.057 | -0.207 | 0.021 | -0.023 | -0.069 | -0.079
PIR (UniProt O00625) | 0.006 | 0.019 | -0.011 | -0.032 | 0.012 | 0.003 | -0.07 | 0.016 | -0.008 | -0.012 | 0.017 | -0.05 | 0.019 | 0.099 | -0.035 | -0.058 | -0.008 | -0.021 | 0.008 | -0.006
PRKCSH (UniProt P14314) | 0.009 | 0.039 | -0.001 | -0.014 | -0.035 | -0.003 | -0.036 | -0.006 | 0.024 | 0.024 | -0.004 | -0.004 | 0.062 | 0.046 | 0.022 | -0.023 | 0.02 | -0.042 | 0.05 | -0.088
PFKFB3 isoform 4 (UniProt Q16875) | -0.012 | -0.05 | 0.058 | -0.006 | 0.012 | 0.041 | -0.137 | -0.01 | 0 | -0.01 | -0.228 | -0.057 | -0.021 | 0.004 | -0.009 | -0.006 | -0.003 | 0.007 | -0.03 | 0.007
PES1 (UniProt O00541) | -0.017 | -0.044 | 0.05 | 0.005 | 0.017 | 0.006 | 0.35 (active) | 0.028 | -0.003 | 0.007 | 0.006 | 0.005 | -0.001 | -0.027 | 0.01 | -0.025 | 0.004 | -0.021 | -0.014 | 0.064
PRIM1 (UniProt P49642) | 0 | -0.11 | 0.023 | -0.012 | 0.033 | 0.052 | 0.041 | -0.054 | -0.019 | -0.008 | -0.02 | 0.023 | -0.064 | 0.024 | 0.004 | -0.099 | 0.027 | -0.022 | -0.077 | 0.007
